What all share (assay): NCI-60 one-dose screen, 48 h (100 = growth as untreated, 0 = no growth, -100 = all killed)
For one assay, the system named is K-562 leukemia. The note with it: 10 µM unless noted.
The test system of another assay is MALME-3M melanoma. As to conditions: 10 µM unless noted.
For the next assay, the system named is MDA-MB-231 breast. The note with it: 10 µM unless noted.
The next assay deals with RXF 393 renal. The note with it: 10 µM unless noted.
The subject of a further assay is SF-268 CNS. The note with it: 10 µM unless noted.
Another assay concerns SF-295 CNS. The note with it: 10 µM unless noted.
A further assay has as its system SF-539 CNS. The note with it: 10 µM unless noted.
A further assay deals with UACC-257 melanoma. The note with it: 10 µM unless noted.
Another assay deals with M14 melanoma. As to conditions: 10 µM unless noted.
The test system of another assay is HCT-15 colon. The note with it: 10 µM unless noted.
Another assay deals with HT29 colon. The note with it: 10 µM unless noted.
In another assay the test system is SNB-75 CNS. The note with it: 10 µM unless noted.
A further assay concerns SNB-19 CNS. As to conditions: 10 µM unless noted.
The subject of another assay is U251 CNS. The note with it: 10 µM unless noted.
For another assay, the system named is PC-3 prostate. As to conditions: 10 µM unless noted.
A further assay has as its system UACC-62 melanoma. As to conditions: 10 µM unless noted.
The test system of another assay is LOX IMVI melanoma. The note with it: 10 µM unless noted.
A further assay deals with SK-MEL-28 melanoma. As to conditions: 10 µM.
The next assay deals with SK-MEL-2 melanoma. The note with it: 10 µM unless noted.
Another assay has as its system SK-MEL-5 melanoma. The note with it: 10 µM unless noted.

About 83,000 compounds went through this panel and 20% of them were active in at least one assay; those are over-represented in the sample as a whole.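 Activity criterion: percent growth below 10, measured after cells in 96-well plates were exposed to a single compound concentration for 48 hours.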 Values without a mark were called inactive. Calls of active or inactive are those of the source.

Take `O=c1c2cc(F)cc(Cl)c2sc2c(Cl)nc3ccccc3c12`: the growth with K-562 leukemia is 110%; in the assay with MALME-3M melanoma it was 88.9%; with MDA-MB-231 breast it was 84%; with RXF 393 renal it was 100%; in the assay with SF-268 CNS, 98.5%; with SF-295 CNS, 101%. Moreover, the growth in the assay on SF-539 CNS is 97%; with UACC-257 melanoma, 114%; in the assay with M14 melanoma, 99.5%; in the assay with HCT-15 colon, 103%; in the assay on HT29 colon, 101%; in the assay on SNB-75 CNS, 84.6%. The growth in the assay with SNB-19 CNS is 96.5%; with U251 CNS, 105%; with PC-3 prostate it was 98.9%; with UACC-62 melanoma it was 92.2%; in the assay on LOX IMVI melanoma, 80.9%; in the assay with SK-MEL-28 melanoma, 108%. In addition, in the assay with SK-MEL-2 melanoma, the growth is 108%.

As to `O=C(Nc1ccc(F)cc1F)c1cc(I)ccc1O`, the growth with K-562 leukemia is 9.06% (active); with MALME-3M melanoma, -17.6% (active); in the assay with MDA-MB-231 breast, 35.2%; in the assay on RXF 393 renal, -1.12% (active); in the assay with SF-268 CNS it was 16.1%; in the assay with SF-295 CNS, 1.39% (active). Further, the growth in the assay with SF-539 CNS is 13.3%; in the assay with UACC-257 melanoma, -9.13% (active); with M14 melanoma, 16.7%; in the assay with HCT-15 colon, 15.9%; in the assay with HT29 colon, 76.6%; in the assay with SNB-75 CNS, -2.44% (active). For the same compound, the growth in the assay with SNB-19 CNS is 16.8%; in the assay with U251 CNS, 4.06% (active); in the assay with PC-3 prostate, 5.01% (active); in the assay on UACC-62 melanoma, 9.89% (active); in the assay with LOX IMVI melanoma it was 13.4%; in the assay with SK-MEL-28 melanoma, 23.8%. For the same compound, the growth in the assay on SK-MEL-2 melanoma is -15.8% (active).

Turning to `COc1ccc(CCN2C(=O)CCSC2=S)cc1`, the growth in the assay with K-562 leukemia is 29.2%; in the assay with MALME-3M melanoma it was 76.7%; in the assay with MDA-MB-231 breast, 59.2%; with RXF 393 renal, 18.7%; with SF-268 CNS it was 46.2%; in the assay on SF-295 CNS it was 67.2%. Also, the growth was 7.31% (active) in the assay with SF-539 CNS; 85.4% in the assay on UACC-257 melanoma; 61.2% in the assay with M14 melanoma; 12.4% in the assay on HCT-15 colon; 18% in the assay on HT29 colon; 54.1% with SNB-75 CNS. The growth is 84% in the assay with SNB-19 CNS; 92.2% in the assay with U251 CNS; 94.1% in the assay with SK-MEL-5 melanoma; 77.1% with UACC-62 melanoma; 8% (active) in the assay with LOX IMVI melanoma; 77.7% in the assay on SK-MEL-28 melanoma. In the assay with SK-MEL-2 melanoma, the growth was 85.4%.

For the compound `O=C(CCc1nnc2sc(COc3ccccc3)nn12)c1nc2ncccc2[nH]1`, the growth with K-562 leukemia was 107%; in the assay with MALME-3M melanoma, 91.4%; in the assay with MDA-MB-231 breast, 91.8%; with RXF 393 renal it was 98.4%; in the assay with SF-268 CNS it was 96%; with SF-295 CNS it was 103%. The growth with SF-539 CNS is 100%; in the assay with UACC-257 melanoma, 98.9%; in the assay with M14 melanoma, 95.6%; with HCT-15 colon it was 100%; with HT29 colon, 106%; in the assay with SNB-75 CNS, 79.8%. Moreover, the growth in the assay on SNB-19 CNS is 100%; in the assay on U251 CNS, 101%; with PC-3 prostate, 96.5%; in the assay on UACC-62 melanoma it was 91.8%; in the assay with LOX IMVI melanoma, 91.8%; with SK-MEL-28 melanoma, 107%. The growth in the assay with SK-MEL-2 melanoma is 102%.

For the compound `O=C(Nc1ccc(Br)cc1F)c1cc(F)ccc1O`, the growth in the assay with K-562 leukemia is 8.73% (active); in the assay on MALME-3M melanoma it was -21% (active); with MDA-MB-231 breast, -25.5% (active); in the assay with RXF 393 renal, 4.59% (active); in the assay on SF-268 CNS, 12.6%; in the assay on SF-295 CNS it was -58.3% (active). Moreover, the growth with SF-539 CNS is 4.66% (active); with UACC-257 melanoma, -11.2% (active); in the assay on M14 melanoma, -11.3% (active); with HCT-15 colon, 2.25% (active); with HT29 colon it was 18%; with SNB-75 CNS it was -16.8% (active). Also, the growth with SNB-19 CNS was 19.3%; with U251 CNS it was 3.38% (active); with PC-3 prostate, 2.45% (active); in the assay with UACC-62 melanoma, -16.4% (active); in the assay with LOX IMVI melanoma it was 9.8% (active); in the assay with SK-MEL-28 melanoma it was 6.8% (active). In addition, in the assay on SK-MEL-2 melanoma, the growth was -29.2% (active).

`CCOC(=O)CSc1c(-c2ccccc2)c2cc(Cl)ccc2[nH]c1=O`: the growth with K-562 leukemia is 84.1%; with MALME-3M melanoma, 114%; in the assay with MDA-MB-231 breast, 104%; in the assay on RXF 393 renal, 103%; in the assay on SF-268 CNS, 102%; with SF-295 CNS it was 69.6%. For the same compound, the growth with SF-539 CNS is 107%; in the assay on UACC-257 melanoma, 120%; in the assay with M14 melanoma it was 104%; with HCT-15 colon it was 91.7%; with HT29 colon, 105%; in the assay with SNB-75 CNS, 94.1%. Also, the growth in the assay on SNB-19 CNS is 108%; in the assay on PC-3 prostate, 91.9%; in the assay on UACC-62 melanoma, 92.6%; with LOX IMVI melanoma, 84%; in the assay on SK-MEL-28 melanoma, 109%; in the assay with SK-MEL-2 melanoma, 114%.

The values are drawn from PubChem BioAssay (NCI).
